Data reported in ChEMBL document CHEMBL4513146, “CO-ADD screening of Karazin Kharkiv National University (Ukraine) compounds”.
The campaign covered roughly 21,000 compounds. Fewer than 10 showed an effect of 50% or more. A selection follows. Measured potencies and affinities stand elsewhere.

test system: Acinetobacter baumannii; details: Concentration 32 ug.mL-1;; ASSAY_TEST Inhibition of Bacterial Growth; detection method Absorption (OD600); MEDIA CAMHB; plate type 384well; NBS; CORNING #3640; time 18 hr

SMILES	Inhibition [%]
Cc1ccc(NC(=O)Cn2nc3c4c5c(sc4ncn3c2=O)CCCC5)c(Cl)c1	-9.66
COc1cccc(-n2ccn3c(SCC(=O)c4ccc(C)cc4)nnc3c2=O)c1	-4.26
COc1ccc(-c2cc3c4nn(CC(=O)Nc5cc(OC)cc(OC)c5)c(=O)n4ccn3n2)cc1	-11.34
CCc1nnc2c(S(=O)(=O)N(Cc3cccc(C)c3)c3cccc(Cl)c3)cccn12	8.48
CCOc1ccc(C(=O)Cn2nc3n(CCC(C)C)c(=O)c4sccc4n3c2=O)cc1	1.79
O=C(CSc1nnc2c(=O)n(-c3ccc(Br)cc3)ccn12)Nc1cc(F)ccc1F	0.45
CCOc1ccc(-n2ccn3c(SCC(=O)c4ccc(C)cc4)nnc3c2=O)cc1	4.11
CCOc1ccc(NC(=O)Cn2nc3c(Oc4ccc(C)cc4)nccn3c2=O)cc1	0.89
CCc1nnc2ccc(S(=O)(=O)N(Cc3ccc(OC)cc3)c3cccc(F)c3)cn12	-12.55
COc1ccc(NC(=O)Cn2nc3c4c5c(sc4ncn3c2=O)CCCC5)cc1	-5.35
COc1ccccc1NC(=O)Cn1nc2c3c4c(sc3ncn2c1=O)CCCC4	-5.75
O=C(CSc1nnc2c(=O)n(-c3cccc(F)c3)ccn12)Nc1ccc(Br)cc1	3.4
COc1cccc(Oc2nccn3c(=O)n(CC(=O)Nc4ccc5c(c4)OCO5)nc23)c1	0
Cc1ccc(-c2ccc3nn(CC(=O)Nc4ccc(C#N)cc4)c(=O)n3n2)cc1C	6.14
CCCc1nnc2c(=O)n(CC(=O)Nc3ccc(C(C)=O)cc3)c3ccccc3n12	9.58
Cc1ccc(-c2cc3c4nnc(SCC(=O)Nc5ccc(C#N)cc5)n4ccn3n2)cc1	-8.65
CCOc1ccc(NC(=O)Cn2nc3c(Oc4cccc(OC)c4)nccn3c2=O)cc1	5.77
Cc1ccc(F)cc1NC(=O)CSc1nc2ccccc2n2c(C)nnc12	5.49
Cc1ccc(Oc2nccn3c(=O)n(CC(=O)Nc4ccc(C)cc4Br)nc23)cc1	2.31
CCCCn1c(=O)c2sccc2n2c(=O)n(CC(=O)c3ccc(C)cc3C)nc12	-4.56
O=C(Cn1nc2nc(Nc3ccc(F)cc3)ccn2c1=O)Nc1cc(F)ccc1F	12.46
